# Only some compounds are listed: those with a hit (about 4.6% of all), similar ones and a draw of the others.
# hgDAF-12 ag – activates the H. glycines DAF-12 receptor ligand-binding domain; hit rate 1.8% among 370,000; HEK293 GAL4-hgDAF12 UAS-luciferase reporter, agonist luminescence; normalized to butyrate control; activation, % at 6.8 µM;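 active means activation above a cutoff set at the mean of all screened compounds plus 3 SD, cut at about 10% in these data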
# DAX1 inh-1 – inhibitors of DAX1 repression of SF-1 activated StAR promoter; inhibition, % at 6.8 µM; HEK293T StAR-luciferase reporter, SF-1/DAX-1 repression relief; hit rate 1.1% among 370,000;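 active means inhibition above the mean over all tested compounds plus 3 SD, cut at about 3.6% in these data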;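 further: higher inhibition means more luminescence from relief of DAX-1 repression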
# hcDAF12 agonist – activators of H. contortus DAF-12 nuclear receptor; HEK293 hcDAF-12 lit1-tk-luc reporter, luminescence; 0% DMSO, 100% Δ7-dafachronic acid; activation, % at 6.8 µM; hit rate 1.4% among 370,000; AID 652067;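 active means activation above the mean of all tested compounds plus 3 SD, cut at about 5.5% in these data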
# Wee1 degr inh – inhibitors of human Wee1 degradation; HeLa Luc-Wee1K328M stability, luciferase luminescence; 100% = proteasome inhibitor MG132 effect; reporter increase, % at 5 µM; hit rate 1.2% among 220,000; AID 1321;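 active means activation above the mean of all tested compounds plus 3 SD, set per screening run, cut at about 8.8% in these data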;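 further: cells exposed to compound for 20 h before luminescence read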
# ssDAF-12 act – S. stercoralis DAF-12 activation, primary screen; hit rate 1% among 370,000; activation, % at 6.8 µM; HEK293 ssDAF-12/GRIP1 lit1-tk-luc reporter, luminescence; % of 3 µM dafachronic acid response; AID 652126;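 active means activation above the mean over all tested compounds plus 3 SD, cut at about 0.9% in these data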
# DAX1 inh-2 – inhibits human nuclear receptor DAX1; P51843; HEK293 Gal4-DAX1 luciferase reporter, luminescence; inhibition, % at 6.75 µM; hit rate 0.99% among 340,000; AID 504766;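 active means inhibition above the mean over all tested compounds plus 3 SD, cut at about 4.2% in these data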;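 further: inhibition shows as a rise in luminescence from relieved DAX1 repression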
# Target sequence (P51843 207-470 limits assumed): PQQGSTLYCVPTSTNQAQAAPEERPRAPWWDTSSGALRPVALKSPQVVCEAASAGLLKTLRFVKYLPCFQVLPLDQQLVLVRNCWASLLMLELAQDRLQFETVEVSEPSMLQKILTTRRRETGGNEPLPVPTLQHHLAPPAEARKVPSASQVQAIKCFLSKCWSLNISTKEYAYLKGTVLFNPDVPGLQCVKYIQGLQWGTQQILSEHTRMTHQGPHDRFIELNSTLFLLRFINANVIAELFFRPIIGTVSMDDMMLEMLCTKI
# DAX1 conf – confirmation of human DAX1 (NR0B1) inhibitors | hit rate 87% among 2,400 | AID 652134 | shares compounds with DAX1 inh-1 | inhibition, % at 6.8 µM | HEK293T StAR-promoter luciferase reporter, SF-1/DAX-1 repression;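 active means inhibition above the average of every tested compound plus 3 SD, cut at about 3.8% in these data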;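 further: active compounds raise luminescence by relieving repression of the StAR reporter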
# SF1 AF2mut Luc – counter-screen for DAX1 inhibitors: nonselective inhibitors with SF-1 AF2 mutant; shares compounds with DAX1 inh-1; HEK293 StAR-luciferase, luminescence; inhibition, % at 6.8 µM; hit rate 78% among 2,400; AID 652136;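 active means inhibition above the mean of all tested compounds plus 3 SD, cut at about 3% in these data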
# LXRb hcDAF ctr – activates human LXR-beta, counter-screen for hcDAF-12 agonists; shares compounds with hcDAF12 agonist; AID 743027; activation, % at 6.8 µM; HEK293 Gal4-LXR tk-luc reporter, luminescence, 24 h; normalized: DMSO 0%, positive control 100%; 3,400 tested, under 10 active;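 active means mean percent activation of the reporter above a cutoff set as the average over tested compounds plus their standard deviation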
# Target sequence (P55055 whole entry, looked up, the tested form may be a part): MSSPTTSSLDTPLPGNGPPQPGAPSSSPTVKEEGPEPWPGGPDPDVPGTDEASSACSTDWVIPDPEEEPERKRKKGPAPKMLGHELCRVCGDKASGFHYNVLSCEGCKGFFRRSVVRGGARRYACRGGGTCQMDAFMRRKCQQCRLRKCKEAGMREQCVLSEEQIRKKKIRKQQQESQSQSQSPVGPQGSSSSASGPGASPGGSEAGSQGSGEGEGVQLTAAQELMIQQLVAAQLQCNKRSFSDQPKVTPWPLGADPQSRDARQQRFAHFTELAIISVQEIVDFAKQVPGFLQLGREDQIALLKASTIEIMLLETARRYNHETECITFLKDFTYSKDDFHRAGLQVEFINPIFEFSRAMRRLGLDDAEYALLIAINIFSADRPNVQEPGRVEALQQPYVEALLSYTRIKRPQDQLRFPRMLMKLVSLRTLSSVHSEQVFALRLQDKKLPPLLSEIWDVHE
# hcDAF12 conf – confirmation of H. contortus DAF-12 agonists. hit rate 61% among 3,400. shares compounds with hcDAF12 agonist. AID 743032. activation, % at 6.8 µM. HEK293 hcDAF-12 lit1-tk-luc reporter, luminescence; % of Δ7-dafachronic acid response;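 active means mean activation across triplicate tests above the threshold derived from the earlier primary screen, cut at about 5.5% in these data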
# Numbers stand for hits; n = inactive; x = no result shown.
SMILES,hgDAF-12 ag,DAX1 inh-1,hcDAF12 agonist,Wee1 degr inh,ssDAF-12 act,DAX1 inh-2,DAX1 conf,SF1 AF2mut Luc,LXRb hcDAF ctr,hcDAF12 conf
c1ccc(-c2cc3nc(NCc4cccs4)ccn3n2)cc1,12.2,7.8,10.1,x,n,x,16.1,8.1,n,6.6
COc1ccc(NC(=O)Nc2cc(C)ccn2)cc1,19.0,5.0,7.3,x,n,n,16.9,8.2,n,8.9
O=C(Cc1ccc(-c2ccccc2)cc1)Nc1ccccn1,n,n,n,x,n,n,x,x,x,x
Cc1cc(F)ccc1S(=O)(=O)N1CCCOC1CNC(=O)C(=O)NCCc1ccco1 (configuration not stated),n,n,n,x,n,n,x,x,x,x
CCCCNC(=O)CN(c1cc(C(F)(F)F)ccc1Cl)S(C)(=O)=O,n,n,n,n,n,n,x,x,x,x
CC(=O)c1cccc(OC(=O)Oc2cccc(C(C)=O)c2)c1,n,n,n,x,n,n,x,x,x,x
O=C(Nc1ccc(C(O)c2ccccc2)cc1)[C@@H]1O[C@H](CO)[C@@H](O)[C@H]1O (some centres not stated),n,n,n,x,n,x,x,x,x,x
Cc1csc(SCC(=O)c2cc(C)n(Cc3cccs3)c2C)n1,n,n,n,n,n,n,x,x,x,x
Oc1cccc(/C=N/Nc2cccc3cccnc23)c1,23.1,5.7,21.3,n,3.7,n,20.2,10.0,n,24.6
N#Cc1ccsc1NC(=O)CSc1nncs1,16.5,8.4,9.4,x,n,n,11.3,5.2,n,11.2
Cc1cccc(-c2nnc(-c3cccc4ccccc34)o2)c1,11.1,5.4,7.0,x,1.2,6.4,10.0,8.5,n,8.7
CC(C)Oc1ccc(C(=O)NC2=NCCS2)cc1,22.3,9.9,7.5,n,n,n,13.6,8.1,n,n
Cn1c(=O)cc(SCC(=O)NCCCN2CCOCC2)c2ccccc21,n,n,n,n,n,n,x,x,x,x
Clc1ccc(-c2nc3n(n2)Cc2ccccc2-3)cc1,16.9,5.1,17.1,n,3.5,n,13.2,5.5,n,24.4
Cc1ccccc1CS(=O)(=O)Cc1ccc(C(=O)Nc2cccc(C)c2C)o1,n,n,n,x,n,x,x,x,x,x
CCN(CC)S(=O)(=O)c1ccc(N2CCOCC2)c(NC(=O)c2[nH]c(C)c(C(C)=O)c2C)c1,n,n,n,x,n,n,x,x,x,x
O=c1cc(-c2ccco2)oc2ccc(Cl)cc12,n,n,n,n,n,n,x,x,x,x
Cc1cc(C(=O)CSc2nnc(N)s2)c(C)n1Cc1cccs1,n,6.2,6.7,n,n,n,15.6,n,n,n
COc1ccccc1-c1nc(-c2ccc(Br)o2)no1,19.8,7.9,26.3,n,4.5,n,17.3,8.2,n,21.3
C(=Cc1nc2ccccc2o1)c1ccc2c(c1)OCO2,14.4,13.2,8.1,x,n,n,6.3,n,n,8.9
Cc1ccc(-n2nc3ccc(NC(=O)C(C)C)cc3n2)cc1,17.3,5.1,9.8,n,1.0,n,15.8,7.7,n,6.8
C/C(=N\Nc1cccc2cccnc12)c1ccccc1O,24.9,5.6,24.9,n,4.2,9.6,13.8,4.3,n,20.3
O=C(N/N=C/c1sc(=O)[nH]c1-[n+]1ccc2ccccc2c1)c1ccccc1[O-],n,4.9,8.4,x,n,n,n,n,n,n
Cc1c(NC(=O)c2ccc(-c3ccccc3)cc2)cccc1C(=O)O,27.3,6.6,10.6,n,n,n,15.1,7.7,n,12.9
O=C1Cc2c([nH]c3ccc(Br)cc23)-c2ccccc2N1,11.4,7.5,10.7,x,n,n,6.4,n,n,8.5
SMILES,hgDAF-12 ag,DAX1 inh-1,hcDAF12 agonist,Wee1 degr inh,ssDAF-12 act,DAX1 inh-2,DAX1 conf,SF1 AF2mut Luc,LXRb hcDAF ctr,hcDAF12 conf
Cc1ccc(-c2cc3nc(C)cc(C)n3n2)cc1,21.0,4.5,17.4,n,5.6,n,10.8,6.2,n,18.2
Cc1ccc(NC(=O)CCS(=O)(=O)c2ccc3nc(C)sc3c2)c(C)c1,n,n,n,x,n,x,x,x,x,x
CCCC[C@H]1C2CC(OC(=O)Nc3ccc(C)cc3)C(C2)[C@H]2CCCCN21 (some centres not stated),n,n,n,x,n,x,x,x,x,x
Cc1ccc(C(=O)c2sc3nsc(C)c3c2N)cc1,12.7,5.0,7.2,n,1.1,n,13.7,5.4,n,8.7
O=C(CSc1nnc(NC(=O)Cc2ccccc2)s1)NCC1CCCO1 (configuration not stated),n,n,n,n,n,n,x,x,x,x
CC(=O)c1c(C)[nH]c(C(=O)Nc2cccc(C)n2)c1C,11.7,11.6,6.9,x,n,n,10.7,4.7,n,n
COc1ccc(NC(=O)c2[nH]c(C)c(C(C)=O)c2C)cc1,11.4,4.7,10.9,n,1.7,n,6.5,6.8,n,10.2
N#Cc1cn(-c2ccccc2)nc1-c1ccc2c(c1)OCCO2,n,n,n,n,n,n,x,x,x,x
CN(C)c1cccc2cccc(N(C)C)c12,n,n,n,n,n,n,x,x,x,x
Cc1ccnc(NC(=O)Cc2ccc(-c3ccccc3)cc2)c1,33.5,14.7,9.9,x,1.3,n,20.6,n,n,9.6
Cc1ccc(S(=O)(=O)N(C)C[C@H]2OCCCC[C@H](C)Oc3ccc(NC(=O)Nc4cccc5ccccc45)cc3C(=O)N([C@@H](C)CO)C[C@H]2C)cc1,n,n,n,x,n,n,x,x,x,x
O=C(N/N=C/c1cn(-c2ccccc2)nc1-c1cccnc1)c1cccnc1,n,n,n,n,n,n,x,x,x,x
COc1ccc(C(=O)NC(=O)Nc2cc(C)ccn2)cc1,n,6.6,7.7,n,n,n,n,n,n,n
CC(=O)NC(=O)c1cnn(-c2ccccc2)c1N,n,n,n,n,n,n,x,x,x,x
CCN(CC)c1ccc(/C=N/NC(=O)OC)c(O)c1,n,n,n,n,n,n,x,x,x,x
CCN(CC)S(=O)(=O)c1ccc(=O)n(CC(=O)N2CCCc3cc(C)ccc32)c1,n,n,n,x,n,n,x,x,x,x
Cc1ccccc1N=CC1=C(O)c2ccccc2C1=O,11.2,5.5,15.1,n,2.1,n,5.8,n,n,8.3
CC(=O)c1c(C)[nH]c(C(=O)OCC(=O)NCc2cccs2)c1C,n,n,n,x,n,n,x,x,x,x
COc1ccc(-c2csc(-c3ccccc3)n2)c(OC)c1,21.5,8.9,15.0,n,2.4,4.6,18.5,8.5,n,10.6
COc1ccc(-c2coc3cc(O)c(OC)cc3c2=O)cc1,n,n,n,x,n,n,x,x,x,x
CCOC(=O)c1ccc(NC(=O)c2ccccc2C)cc1,n,n,n,n,n,n,x,x,x,x

# Bioassay records from PubChem BioAssay.
